Experimental data: PubChem BioAssay (EPA / NIEHS)
Calls of active or inactive are those of the source. The calls were made as follows: active = hit-call score of the fitted dose curve at least 0.9, where 1 is the maximum; inactive = score below 0.9.

How the values were obtained:
Conditions in all cases: mRNA level, 48 h; actives raise or lower the signal
[1] = read-out: Glutamate-cysteine ligase catalytic (GCLC), GCLC (gene 2729); assay: LTEA_HepaRG_GCLC: Life Technologies and Expression Analysis (LTEA) Assay for Glutamate-cysteine ligase catalytic (GCLC) using HepaRG (AID 2283498)
Procedure, shortened: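 Expression by TaqMan qRT-PCR, normalized to three housekeeping genes (ACTB, GAPDH, POLR2A), with up- or down-regulation fitted against DMSO. HepaRG cells dosed in duplicate for 48 h with 8 half-log concentrations up to 100 uM, vehicle 0.5% DMSO.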

[2] = read-out: growth arrest and DNA damage 45 (GADD45G), GADD45G (gene 10912); assay: LTEA_HepaRG_GADD45G: Life Technologies and Expression Analysis (LTEA) Assay for growth arrest and DNA damage 45 (GADD45G) using HepaRG (AID 2283499)
Procedure, shortened: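 HepaRG, 48 h exposure, top 100 uM, half-log 8-point series, 0.5% DMSO vehicle, duplicates. Readout: GADD45G transcript by qRT-PCR (Fluidigm array), housekeeping-normalised (ACTB/GAPDH/POLR2A). Bidirectional curve fit vs DMSO baseline.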

[3] = read-out: Glutamate-cysteine ligase regulatory (GCLM), GCLM (gene 2730); assay: LTEA_HepaRG_GCLM: Life Technologies and Expression Analysis (LTEA) Assay for Glutamate-cysteine ligase regulatory (GCLM) using HepaRG (AID 2283500)
Procedure, shortened: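 Endpoint is GCLM transcript level by qRT-PCR, normalized to three housekeeping genes, after 48 h chemical exposure of human HepaRG cells (0.5% DMSO vehicle, top 100 uM, half-log dilutions). Fitting was bidirectional relative to DMSO.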

[4] = read-out: Glutathione S-transferase M3 (GSTM3), GSTM3 (gene 2947); assay: LTEA_HepaRG_GSTM3: Life Technologies and Expression Analysis (LTEA) Assay for Glutathione S-transferase M3 (GSTM3) using HepaRG (AID 2283501)
Procedure, shortened: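 qRT-PCR read-out of GSTM3 transcript, normalized to three housekeeping genes, from human HepaRG cells after 48 h chemical exposure. Eight-point half-log series, top 100 uM, 0.5% DMSO vehicle; gain or loss fitted relative to DMSO baseline.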

[5] = read-out: Heat shock 70 kDa protein 1 (HSPA1A), gene 3303; assay: LTEA_HepaRG_HSPA1A: Life Technologies and Expression Analysis (LTEA) Assay for Heat shock 70 kDa protein 1 (HSPA1A) using HepaRG (AID 2283502)
Procedure, shortened: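 Cells were plated and cultured for 48 h, then switched to serum-free induction medium. Chemicals were added at eight half-log concentrations up to 100 uM for 48 h. RNA was then isolated and HSPA1A measured by qRT-PCR with bidirectional curve fitting against DMSO.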

[6] = read-out: Hypoxia-inducible factor 1-alpha (Homo sapiens) (UniProt Q16665); assay: LTEA_HepaRG_HIF1A: Life Technologies and Expression Analysis (LTEA) Assay for Hypoxia-inducible factor 1 (HIF1A) Trancription factor using HepaRG (AID 2283503)
Procedure, shortened: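 HIF1A transcript level read by qRT-PCR (ACTB, GAPDH, POLR2A normalization) after 48 h chemical exposure of HepaRG cultures. Eight half-log concentrations, top 100 uM, 0.5% DMSO vehicle, duplicates; bidirectional curve fit against DMSO baseline.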

[7] = read-out: 3-Hydroxy-3-Methylglutaryl-CoA Synthase 2 (HMGCS2), HMGCS2 (gene 3158); assay: LTEA_HepaRG_HMGCS2: Life Technologies and Expression Analysis (LTEA) Assay for 3-Hydroxy-3-Methylglutaryl-CoA Synthase 2 (HMGCS2) using HepaRG (AID 2283504)
Procedure, shortened: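 qRT-PCR read-out of HMGCS2 transcript, normalised to three housekeeping genes, in HepaRG cells after 48 h chemical exposure. Eight-point curves from 100 uM, half-log dilutions, 0.5% DMSO vehicle; gain or loss fitted relative to DMSO baseline.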

HGF (gene 3082) = assay: LTEA_HepaRG_HGF: Life Technologies and Expression Analysis (LTEA) Assay for Hepatocyte Growth Facto (HGF) using HepaRG (AID 2283505)
Procedure, shortened: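 HepaRG, 48 h dosing, 8-pt half-log series from 100 uM in 0.5% DMSO, duplicates. Readout: TaqMan qRT-PCR of HGF mRNA, housekeeping-normalized; bidirectional curve fit vs DMSO baseline.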

[8] = read-out: Insulin Like Growth Factor 1 (IGF1), IGF1 (gene 3479); assay: LTEA_HepaRG_IGF1: Life Technologies and Expression Analysis (LTEA) Assay for Insulin Like Growth Factor 1 (IGF1) using HepaRG (AID 2283506)
Procedure, shortened: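 Cells are thawed, plated and cultured 48 h, then exposed in duplicate to chemical (highest 100 uM, half-log steps, 0.5% DMSO) for another 48 h. Total RNA is analysed by Fluidigm qRT-PCR for IGF1 expression relative to vehicle.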

[9] = read-out: Intercellular Adhesion Molecule 1 (ICAM1), ICAM1 (gene 3383); assay: LTEA_HepaRG_ICAM1: Life Technologies and Expression Analysis (LTEA) Assay for Intercellular Adhesion Molecule 1 (ICAM1) using HepaRG (AID 2283507)
Procedure, shortened: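 HepaRG, 48 h exposure, 8-pt half-log series from 100 uM, 0.5% DMSO vehicle, duplicates. Readout: TaqMan qRT-PCR mRNA, housekeeping-normalized (ACTB/GAPDH/POLR2A). Bidirectional curve fit vs DMSO baseline.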

[10] = read-out: Insulin-like growth factor-binding protein 1 (IGFBP1), IGFBP1 (gene 3484); assay: LTEA_HepaRG_IGFBP1: Life Technologies and Expression Analysis (LTEA) Assay for Insulin-like growth factor-binding protein 1 (IGFBP1) using HepaRG (AID 2283508)
Procedure, shortened: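 qRT-PCR mRNA read-out (TaqMan, Fluidigm array), normalised to three housekeeping genes; HepaRG cells, 48 h exposure, 8-pt half-log series from 100 uM, 0.5% DMSO vehicle; bidirectional curve fit vs DMSO baseline.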

[11] = read-out: Interleukin 6 (IL6), IL6 (gene 3569); assay: LTEA_HepaRG_IL6: Life Technologies and Expression Analysis (LTEA) Assay for Interleukin 6 (IL6) using HepaRG (AID 2283509)
Procedure, shortened: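 Transcript levels, normalized to three housekeeping genes, were quantified by qRT-PCR after 48 h chemical treatment of HepaRG cells. Eight-point half-log series from 100 uM in 0.5% DMSO, duplicates. Fitted both directions against DMSO baseline.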

[12] = read-out: Interleukin 6 Receptor (IL6R), IL6R (gene 3570); assay: LTEA_HepaRG_IL6R: Life Technologies and Expression Analysis (LTEA) Assay for Interleukin 6 Receptor (IL6R) using HepaRG (AID 2283510);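 as to AC50: differentiated human HepaRG liver cells in serum-free induction medium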
Procedure, shortened: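 Cells were thawed, plated and cultured 48 h, then medium was changed to serum-free induction medium. Chemicals were added in duplicate (100 uM top, half-log steps, 0.5% DMSO) for 48 h. Lysates were analyzed by qRT-PCR for IL6R expression.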

[13] = read-out: Potassium channel subfamily K member 1 (KCNK1), KCNK1 (gene 3775); assay: LTEA_HepaRG_KCNK1: Life Technologies and Expression Analysis (LTEA) Assay for Potassium channel subfamily K member 1 (KCNK1) using HepaRG (AID 2283511)
Procedure, shortened: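 KCNK1 transcript measured by TaqMan qRT-PCR against three housekeeping genes, after HepaRG cells were treated 48 h with eight half-log concentrations (top 100 uM, 0.5% DMSO). Curves fitted bidirectionally relative to vehicle.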

[14] = read-out: Keratin 19 (KRT19), KRT19 (gene 3880); assay: LTEA_HepaRG_KRT19: Life Technologies and Expression Analysis (LTEA) Assay for Keratin 19 (KRT19) using HepaRG (AID 2283512)
Procedure, shortened: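 HepaRG, 48 h chemical exposure, 8-pt half-log CRC from 100 uM, 0.5% DMSO vehicle, duplicates. Readout: TaqMan qRT-PCR of KRT19 mRNA, housekeeping-normalized (ACTB/GAPDH/POLR2A). Bidirectional fit vs DMSO baseline.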

[15] = read-out: JUN Transcription Factor, JUN (gene 3725); assay: LTEA_HepaRG_JUN: Life Technologies and Expression Analysis (LTEA) Assay for JUN Transcription Factor using HepaRG (AID 2283513)
Procedure, shortened: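 Read-out is JUN transcript level by TaqMan qRT-PCR, normalized to ACTB, GAPDH and POLR2A, after 48 h chemical treatment of HepaRG cells. Concentration-response spanned eight half-log points up to 100 uM in 0.5% DMSO.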

[16] = read-out: Lipase C (LIPC), LIPC (gene 3990); assay: LTEA_HepaRG_LIPC: Life Technologies and Expression Analysis (LTEA) Assay for Lipase C (LIPC) using HepaRG (AID 2283514)
Procedure, shortened: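 LIPC expression was quantified by qRT-PCR against three housekeeping genes (ACTB, GAPDH, POLR2A). Differentiated human HepaRG cells received eight half-log doses (top 100 uM, 0.5% DMSO) in duplicate for 48 h; fitting bidirectional relative to DMSO.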

[17] = read-out: Lipoprotein lipase (LPL), LPL (gene 4023); assay: LTEA_HepaRG_LPL: Life Technologies and Expression Analysis (LTEA) Assay for Lipoprotein lipase (LPL) using HepaRG (AID 2283515)
Procedure, shortened: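 LPL transcript levels quantified by TaqMan qRT-PCR against three housekeeping genes after 48 h chemical treatment of HepaRG cells. Eight-point half-log series from 100 uM in 0.5% DMSO, tested in duplicate; bidirectional fitting versus vehicle.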

[18] = read-out: matrix metalloproteinase-10 (MMP10), MMP10 (gene 4319); assay: LTEA_HepaRG_MMP10: Life Technologies and Expression Analysis (LTEA) Assay for matrix metalloproteinase-10 (MMP10) using HepaRG (AID 2283517)
Procedure, shortened: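 Expression measured by TaqMan qRT-PCR with ACTB/GAPDH/POLR2A normalisation after 48 h chemical exposure of HepaRG cells. Eight half-log concentrations, top 100 uM, 0.5% DMSO vehicle, duplicates; gain or loss fitted against vehicle.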

[19] = read-out: MicroRNA 122 (MIR122), gene 406906; assay: LTEA_HepaRG_MIR122: Life Technologies and Expression Analysis (LTEA) Assay for MicroRNA 122 (MIR122) using HepaRG (AID 2283516); also: the transcript read is the microRNA miR-122
Procedure, shortened: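 Human liver HepaRG cultures receive test chemicals for 48 h at eight half-log concentrations from 100 uM. Expression is quantified by qRT-PCR with ACTB/GAPDH/POLR2A normalization and fitted bidirectionally against 0.5% DMSO.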

Measured: AC50

Chain of Hypoxia-inducible factor 1-alpha (Homo sapiens) (Q16665 whole entry, looked up): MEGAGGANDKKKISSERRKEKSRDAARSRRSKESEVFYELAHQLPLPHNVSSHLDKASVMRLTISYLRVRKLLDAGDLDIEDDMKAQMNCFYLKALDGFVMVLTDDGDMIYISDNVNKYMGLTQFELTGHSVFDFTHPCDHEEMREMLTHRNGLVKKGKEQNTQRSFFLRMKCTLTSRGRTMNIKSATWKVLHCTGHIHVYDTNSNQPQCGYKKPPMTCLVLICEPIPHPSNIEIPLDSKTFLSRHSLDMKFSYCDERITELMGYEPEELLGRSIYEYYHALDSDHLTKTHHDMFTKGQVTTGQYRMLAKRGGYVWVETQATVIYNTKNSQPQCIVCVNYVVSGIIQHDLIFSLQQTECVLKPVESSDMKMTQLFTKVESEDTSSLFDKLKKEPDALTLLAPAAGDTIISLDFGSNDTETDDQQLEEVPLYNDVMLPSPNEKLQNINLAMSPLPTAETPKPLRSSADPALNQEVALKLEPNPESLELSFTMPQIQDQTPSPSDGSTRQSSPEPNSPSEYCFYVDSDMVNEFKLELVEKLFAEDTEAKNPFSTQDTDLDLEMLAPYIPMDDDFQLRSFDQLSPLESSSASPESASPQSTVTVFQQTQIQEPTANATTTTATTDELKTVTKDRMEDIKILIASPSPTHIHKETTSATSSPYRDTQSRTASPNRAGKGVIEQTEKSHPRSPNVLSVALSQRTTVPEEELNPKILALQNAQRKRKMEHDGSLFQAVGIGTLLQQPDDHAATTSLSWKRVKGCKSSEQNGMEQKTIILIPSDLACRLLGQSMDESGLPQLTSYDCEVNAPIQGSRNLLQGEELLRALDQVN

Cc1ccc(N(C)C)cc1
not listed: [19]
inactive: all other assays above

CCCCCC(=O)O
not listed: [7]
inactive: all other assays above

CC(=O)Oc1ccccc1C(=O)O
not listed: [6] | [19]
inactive: all other assays above

Cc1cccc([N+](=O)[O-])c1C
not listed: [7] | [8] | [15]
inactive: all other assays above

Cc1nc(-c2ccc3c(c2)CCN(CCC2CCC(NC(=O)/C=C/c4ccc(F)cc4)CC2)CC3)no1 (centres undefined)
not listed: [5] | [15] | [18] | [19]
inactive: all other assays above

Cc1cc(=O)[nH]c(=S)[nH]1
not listed: [7]
inactive: all other assays above

COC(=O)c1ccc(O)cc1
not listed: [19]
inactive: all other assays above

COc1ccc(C)cc1N
not listed: [7] | [15] | [18]
inactive: all other assays above

COc1ccc2c(c1)c(CC(=O)O)c(C)n2C(=O)c1ccc(Cl)cc1
not listed: [8] | [15] | [18] | [19]
inactive: all other assays above

C[Si]1(C)O[Si](C)(C)O[Si](C)(C)O[Si](C)(C)O1
not listed: [8]
inactive: all other assays above

O=c1[nH]cc(F)c(=O)[nH]1
active: [12] 51000 nM | [16] 80600 nM | [17] 34500 nM
not listed: [6] | [7] | [15] | [18]
inactive: all other assays above

CC(=O)OC/C=C(\C)CCC=C(C)C
inactive: all assays above

O=C(OCCCCCOC(=O)c1ccccc1)c1ccccc1
active: [1] 543 nM | [3] 1570 nM | [4] 1620 nM | HGF (gene 3082) 2120 nM | [8] 1970 nM | [9] 3240 nM | [10] 1990 nM | [11] 1020 nM | [12] 1910 nM | [13] 2570 nM | [15] 1290 nM | [16] 2100 nM | [17] 973 nM | [19] 449 nM
inactive: [2] | [5] | [6] | [14] | [18]

Cc1cccc(C)c1O
inactive: all assays above
